Screening data as filed in PubChem BioAssay.
Hits are enriched below; roughly 4.6% of the tested compounds scored in any of these assays.
ALOX15 inhib = qHTS Assay for Inhibitors of 15-hLO (15-human lipoxygenase) | AID 887, 2007 | purified 15hLO-1, xylenol orange hydroperoxide absorbance | Polyunsaturated fatty acid lipoxygenase ALOX15 (Homo sapiens), P16050 | Potency, µM (highest dose often 57.1 µM), usual class: inhibitors | 1.4% of 74,000 active; note: nearly all actives have a fitted effect of over 55% in size
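40 nM 15hLO-1 + cpd, 15 min RT; start w/ 50 uM AA (final), 6 min RT; stop/detect w/ 200 uM XO + 300 uM Fe(II) in 50 mM H2SO4, 30 min; A573/A405. Buffer 25 mM Hepes pH 7.5, 0.01% Triton X-100. No-enzyme wells as negative control.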
Bst PK mod = Pyruvate Kinase; purified pyruvate kinase, luminescence ATP production; ribose 5-phosphate activator present at AC10; Potency, µM; 1.2% of 51,000 active; AID 361, 2006; in the data active = potency below about 11 µM; inconclusive = mostly about 12 µM to 25 µM;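 the screen sought inhibitors and activators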
Hsp90 Hop PPI = qHTS Assay for Disrupters of an Hsp90 Co-Chaperone Interaction; AID 595, 2007; Hsp90 C-terminal peptide / TPR2A (Hop) interaction, human; 0.44% of 71,000 active; Potency, µM (titrated, usually from 57 µM); AlphaScreen TPR2A-His6 binding biotin-Hsp90 C-terminal peptide; active = well fitted curve in either direction with a large enough effect; inconclusive = small, poorly fitted or top-dose-only effect, or another doubt
USP2a inh = qHTS Assay for Inhibitors of Ubiquitin-specific Protease USP2a. USP2a enzymatic assay, qHTS inhibition. Potency, µM (top dose mostly 38.3 µM), most hits filed as inhibitors. 0.1% of 60,000 active; note: nearly all actives have a fitted effect of over 60% in size
Target sequence (O75604 whole entry, looked up): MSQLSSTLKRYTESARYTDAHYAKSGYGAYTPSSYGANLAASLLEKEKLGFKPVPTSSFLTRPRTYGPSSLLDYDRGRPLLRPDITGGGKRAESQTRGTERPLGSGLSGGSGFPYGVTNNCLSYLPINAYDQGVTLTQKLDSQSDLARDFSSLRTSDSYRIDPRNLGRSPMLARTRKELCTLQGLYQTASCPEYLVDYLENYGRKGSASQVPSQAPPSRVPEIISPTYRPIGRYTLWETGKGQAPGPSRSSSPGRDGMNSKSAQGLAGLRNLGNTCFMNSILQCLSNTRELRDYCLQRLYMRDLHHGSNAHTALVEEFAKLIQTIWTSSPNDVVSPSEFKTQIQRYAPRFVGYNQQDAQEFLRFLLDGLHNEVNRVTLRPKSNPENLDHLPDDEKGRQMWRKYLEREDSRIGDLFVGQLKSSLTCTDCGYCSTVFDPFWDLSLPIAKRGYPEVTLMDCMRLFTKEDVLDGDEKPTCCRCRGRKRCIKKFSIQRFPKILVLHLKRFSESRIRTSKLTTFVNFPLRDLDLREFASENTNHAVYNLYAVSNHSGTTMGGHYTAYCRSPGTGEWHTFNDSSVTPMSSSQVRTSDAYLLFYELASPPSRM
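USP2 core (20 nM final) was preincubated with compound for 30 min at RT in 20 mM Tris-HCl pH 8.0, 2 mM CaCl2, 2 mM beta-mercaptoethanol; Ub-PLA2 (20 nM) plus NBD C6-HPC (20 uM) then added, fluorescence read after 2.5 h.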
Tau fil binding = qHTS Assay for Tau Filament Binding | recombinant tau filaments, thioflavin S fluorescence, 15 h; filaments grown with octadecylsulfate alongside compound | AID 596, 2007 | 2% of 71,000 active | Potency, µM (doses to about 57.1 µM) | Microtubule-associated protein tau (Homo sapiens), P10636;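 note: actives lower thioflavin S fluorescence by blocking filaments or displacing dye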
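Assay mix: 1 uM His-tagged tau, 30 uM sodium octadecylsulfate, thioflavine S dye in HEPES/NaCl/DTT buffer. Compound is added prior to the inducer. Fluorescence after 15 h at 37 C.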
GBA mod = Glucocerebrosidase; purified enzyme, resorufin glucoside fluorescence (screen aimed at inhibitors), 20 min; Potency, µM; 1.1% of 48,000 active; Lysosomal acid glucosylceramidase (Homo sapiens), P04062; AID 360, 2006; in the data active = potency below about 15 µM; inconclusive = mostly about 16 µM to 33 µM;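 note: the screen sought inhibitors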
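Normal human glucocerebrosidase (0.2 nM final) was assayed with resorufin β-D-glucopyranoside (30 uM final) in 50mM citric acid/KH2PO4, 10mM sodium taurocholate, 0.01% tween-20, pH 5.9. Compounds were titrated; fluorescence (Ex 548, Em 600) read after 20 min at RT.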
Numbers stand for hits; - = inactive; ? = inconclusive; . = no result shown; ! = not confirmed by another sample; [ ] = another dose, or the depositor's remark. Unless noted, calls come from the whole dose curve; as a rule, active = well fitted curve in the direction sought with a large enough effect; inconclusive = small, poorly fitted or top-dose-only effect, or another doubt; inactive = no such curve, though single readings can be large; an effect the other way counts as inactive or inconclusive.

SMILES	ALOX15 inhib	Bst PK mod	Hsp90 Hop PPI	USP2a inh	Tau fil binding	GBA mod
COc1cccc(Cn2c(=O)c(C)nc3cnc(OCc4ccccc4)nc32)c1	-	.	-	-	31.6µM	.
Cc1ccc(C2C3CSCC=C3C(C#N)=C(N)C2(C#N)C#N)cc1 (stereo unspecified)	25.1µM	-	-	-	-	11.8
Cc1ccsc1/C=N/n1cnc2sc(C)c(C)c2c1=O	-	-	-	-	-	-
O=c1c(-c2ccc(Cl)cc2)nc2cnc(Oc3ccccc3)nc2n1C1CC1	-	.	-	-	13µM	.
CC(=O)Nc1cc(CN2CCCCC2)c(O)c2ncccc12	-[11.4 µM]	.	4µM	.	-[11.4 µM]	.
O=C(Nc1ccc(Cl)cc1C(=O)Nc1ccncc1)c1ccco1	2.51µM	.	-	-	-	-
CCOC(=O)c1c(C)[nH]c(C(=O)CSc2nnnn2-c2ccc(C)cc2)c1C	-	-	-	-	-	-
CC(C)(C)NC(=O)Nc1ccc2nccnc2c1	-	.	-	-	-	.
O=C1COc2ccc3ccccc3c2CN1	-	-	-	-	-	-
O=c1cc(-c2ccccc2)oc2c(O)c(O)ccc12	5.01µM	.	.	-	.	.
Cc1cc(C)n2nc3nc(N4CCCCC4)nc(-c4ccco4)c3c2n1	15.8µM	-	?	-	20µM	-
O=C(Nc1nc2ccccc2[nH]1)c1ccc(F)cc1	-	3.11	-	-	-	-
COc1ccc(C(=O)Nc2nc(-c3cccs3)cs2)cc1	-	?	-	-	-	-
N#CC1=C(N)Oc2c(ccc3cccnc23)C1c1cccnc1 (stereo unspecified)	?	?	31.6µM	-	-	-
COc1cc2ccc(=O)oc2c(O)c1O	13µM!	.	-	-	?	.
CN(C)c1ncc2nc(-c3cccs3)c(=O)n(C3CC3)c2n1	-	.	4µM	-	-	.
O=c1c(-c2ccccc2)nc2cnc(Oc3ccccc3)nc2n1C1CC1	-	.	-	-	-	.
CC1(C)CC(=O)C2=C(C1)OC(N)=C(C#N)C2C1CC=CCC1 (stereo unspecified)	31.6µM	-	-	-	-	?
CCN(CCCNC(=O)CN(C)S(=O)(=O)c1cccc2nsnc12)c1cccc(C)c1	-	-	-	-	15.8µM	-
NC(=O)c1cc(N)ccc1N1CCCC1	?	-	-	-	16µM	-
CCCc1ccc(S(=O)(=O)NCCc2ccncc2)cc1	-	-	-	-	-	7.13
Cc1nc(=O)c(-c2ccccc2)c(C)n1-c1ccccc1C(=O)O	-	-	-	-	-	-
O=C(O)CC(C(=O)O)c1cn(Cc2ccccc2)c2ccccc12 (stereo unspecified)	-	-	-	-	-	-
COc1ccc(NS(=O)(=O)c2ccc(I)cc2)cc1N1CCN(C)CC1	?	.	?	.	40µM	.
O=C(NCCO)c1nc(NCCO)c2ccccc2n1	-	-	-	-	-	-
SMILES	ALOX15 inhib	Bst PK mod	Hsp90 Hop PPI	USP2a inh	Tau fil binding	GBA mod
N#CC1=C(SCC(=O)NC2CC2)NC(=O)C(C#N)C12CCCCC2 (stereo unspecified)	-	-	-	-	-	-
Cc1nnc(SCc2cnc(-c3ccc(C(C)C)cc3)s2)n1C	-	0.56	-	-	-	-
COC(=O)c1sc2nc(N3CCCCC3)c3c(c2c1N)CC(C)(C)N(C)C3	.	-	.	.	.	.
COc1ccc(CNc2nc(-c3ccccc3CN(C)C)nc3ccccc23)c(OC)c1	-	.	-	-	-	.
CC(=O)Nc1ccc(-c2cn3ccsc3n2)cc1	-	?	-	-	-	-
Cc1cc(NC(=O)COn2nnc3ccc(Cl)cc32)no1	-	-	-	-	-	-
c1ccc2c(CC3=NCCN3)cccc2c1	-	-	-	-	-	.
Cc1ccc(NC(=O)Nc2ccc(F)cc2)nc1	-	4.7	-	-	-	-
Cn1c(SCc2nc3ccccc3c(=O)[nH]2)nnc1-c1ccco1	-	-	-	-	-	-
